Experimental data taken from the supplement of paper PMC10849652.
Of roughly 7,900 targets only a part is listed; those with a hit were picked by preference. About 0.6% of all pairs of compound and target were hits. A number with no mark means an inactive call.

Key:
Assay in all cases: log2 fold change, soluble protein after heating vs DMSO (PISA); higher = thermal stabilisation; K562 cells, 10 uM, 30 min; active = over 0.2 and 3.5 SD of the protein, either way, in both replicates (recomputed)
[1] = compound: CC[C@@H]1C(=O)N(C)c2cnc(Nc3ccc(C(=O)NC4CCN(C)CC4)cc3OC)nc2N1C1CCCC1
Method in brief: (§1)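 Soluble protein was quantified by TMTpro 16plex LC-MS/MS after channel sums were equalised. It was obtained as the supernatant after 21,000xg for 90 min from pooled aliquots of K562 cells (2×10^6 cells/mL, 10 μM compound, 30 min) heated for 3 min across 48°C-58°C and extracted in PBS with 0.5% NP-40 at 4°C. Thermal stability values are relative to control samples and come from duplicates. They are given as log2 fold changes.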

volasertib = compound: CC[C@@H]1C(=O)N(C)c2cnc(Nc3ccc(C(=O)N[C@H]4CC[C@H](N5CCN(CC6CC6)CC5)CC4)cc3OC)nc2N1C(C)C [volasertib]
Method in brief: as §1

[2] = compound: CC[C@H](C)N1C=C(C2=C(C=C(C=C21)C3=CN=C(C=C3)N4CCNCC4)C(=O)NCC5=C(C=C(NC5=O)C)C)C
Method in brief: as §1

epoxomicin = compound: CC[C@H](C)[C@@H](C(=O)N[C@@H]([C@@H](C)O)C(=O)N[C@@H](CC(C)C)C(=O)[C@]1(CO1)C)NC(=O)[C@H]([C@@H](C)CC)N(C)C(=O)C [epoxomicin]
Method in brief: as §1

[3] = compound: CCn1c(C(=O)N(C2CC2)C2CC2)cc2c3c(ncn3C)c(Nc3cc(C)n(C)n3)nc21
Method in brief: as §1

[4] = compound: CCn1cc(-c2ccnc3[nH]c(-c4cccc(CN(C)C)c4)cc23)c(-c2ccc(NC(=O)N(C)C)cc2)n1
Method in brief: as §1

[5] = compound: CN(C)CC(=O)Nc1ccc2[nH]c(=O)c3ccccc3c2c1
Method in brief: as §1

rosiglitazone = compound: CN(CCOC1=CC=C(C=C1)C[C@H]2C(=O)NC(=O)S2)C3=CC=CC=N3 (racemic) [rosiglitazone]
Method in brief: as §1

[6] = compound: CN1C2=C(C3=C1C(=O)N(N=C3)CC4=CC(=CC=C4)N)SC(=C2)S(=O)C
Method in brief: as §1

[7] = compound: CN1CCC(CNc2ccc3ncc(-c4cccc(OC(F)(F)F)c4)n3n2)CC1
Method in brief: as §1

Chain of UniProt P36897 (P36897 whole entry, looked up): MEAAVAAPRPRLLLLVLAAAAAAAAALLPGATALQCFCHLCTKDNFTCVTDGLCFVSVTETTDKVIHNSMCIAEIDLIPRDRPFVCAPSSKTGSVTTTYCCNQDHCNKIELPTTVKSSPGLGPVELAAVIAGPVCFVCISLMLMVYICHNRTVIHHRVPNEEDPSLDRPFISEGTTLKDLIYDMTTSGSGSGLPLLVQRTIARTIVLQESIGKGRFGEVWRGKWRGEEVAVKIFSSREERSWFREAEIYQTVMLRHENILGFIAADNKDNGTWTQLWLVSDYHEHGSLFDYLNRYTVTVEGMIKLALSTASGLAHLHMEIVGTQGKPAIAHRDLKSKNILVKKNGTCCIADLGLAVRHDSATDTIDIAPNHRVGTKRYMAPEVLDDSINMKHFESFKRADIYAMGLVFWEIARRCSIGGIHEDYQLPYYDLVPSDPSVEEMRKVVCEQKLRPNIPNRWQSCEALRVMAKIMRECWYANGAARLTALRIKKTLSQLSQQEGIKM
Chain of UniProt P23497 (P23497 whole entry, looked up): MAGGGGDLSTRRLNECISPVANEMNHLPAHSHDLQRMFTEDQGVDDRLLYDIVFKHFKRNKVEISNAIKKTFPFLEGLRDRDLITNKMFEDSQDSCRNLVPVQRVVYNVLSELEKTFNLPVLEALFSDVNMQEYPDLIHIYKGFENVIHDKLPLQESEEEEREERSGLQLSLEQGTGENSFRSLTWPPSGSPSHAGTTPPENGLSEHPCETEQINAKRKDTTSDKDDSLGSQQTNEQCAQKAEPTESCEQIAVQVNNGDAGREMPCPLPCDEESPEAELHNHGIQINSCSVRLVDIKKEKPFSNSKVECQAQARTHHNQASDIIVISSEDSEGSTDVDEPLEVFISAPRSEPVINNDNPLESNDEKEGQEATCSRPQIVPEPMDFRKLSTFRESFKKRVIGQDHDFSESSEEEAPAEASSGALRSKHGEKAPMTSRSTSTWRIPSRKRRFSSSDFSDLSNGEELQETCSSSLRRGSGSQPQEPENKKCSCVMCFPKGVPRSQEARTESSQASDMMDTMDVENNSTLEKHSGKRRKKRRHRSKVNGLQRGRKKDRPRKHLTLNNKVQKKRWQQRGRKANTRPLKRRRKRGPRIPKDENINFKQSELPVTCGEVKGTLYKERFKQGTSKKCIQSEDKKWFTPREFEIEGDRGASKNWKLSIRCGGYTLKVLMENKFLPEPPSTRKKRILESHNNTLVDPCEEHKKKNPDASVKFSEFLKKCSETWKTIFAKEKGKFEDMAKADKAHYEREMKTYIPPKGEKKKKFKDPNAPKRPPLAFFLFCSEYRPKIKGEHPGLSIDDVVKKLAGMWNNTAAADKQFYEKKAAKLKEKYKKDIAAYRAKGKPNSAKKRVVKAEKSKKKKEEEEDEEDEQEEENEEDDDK
Chain of UniProt Q9ULP9 (Q9ULP9 whole entry, looked up): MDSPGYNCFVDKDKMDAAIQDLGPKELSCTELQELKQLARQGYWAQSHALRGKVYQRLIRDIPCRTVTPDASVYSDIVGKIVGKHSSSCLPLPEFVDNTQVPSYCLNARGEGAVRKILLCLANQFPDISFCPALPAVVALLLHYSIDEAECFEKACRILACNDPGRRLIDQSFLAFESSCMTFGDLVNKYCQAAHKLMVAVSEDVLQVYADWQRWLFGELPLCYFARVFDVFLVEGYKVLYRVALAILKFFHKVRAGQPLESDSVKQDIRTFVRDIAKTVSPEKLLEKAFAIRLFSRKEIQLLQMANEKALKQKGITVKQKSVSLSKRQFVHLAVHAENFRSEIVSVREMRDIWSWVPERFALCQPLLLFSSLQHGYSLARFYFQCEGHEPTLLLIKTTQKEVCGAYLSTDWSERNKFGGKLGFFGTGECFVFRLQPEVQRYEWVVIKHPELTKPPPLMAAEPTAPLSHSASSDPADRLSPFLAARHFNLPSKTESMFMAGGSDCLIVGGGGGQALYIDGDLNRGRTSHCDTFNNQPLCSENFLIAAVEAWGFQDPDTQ
Chain of UniProt O14776 (O14776 whole entry, looked up): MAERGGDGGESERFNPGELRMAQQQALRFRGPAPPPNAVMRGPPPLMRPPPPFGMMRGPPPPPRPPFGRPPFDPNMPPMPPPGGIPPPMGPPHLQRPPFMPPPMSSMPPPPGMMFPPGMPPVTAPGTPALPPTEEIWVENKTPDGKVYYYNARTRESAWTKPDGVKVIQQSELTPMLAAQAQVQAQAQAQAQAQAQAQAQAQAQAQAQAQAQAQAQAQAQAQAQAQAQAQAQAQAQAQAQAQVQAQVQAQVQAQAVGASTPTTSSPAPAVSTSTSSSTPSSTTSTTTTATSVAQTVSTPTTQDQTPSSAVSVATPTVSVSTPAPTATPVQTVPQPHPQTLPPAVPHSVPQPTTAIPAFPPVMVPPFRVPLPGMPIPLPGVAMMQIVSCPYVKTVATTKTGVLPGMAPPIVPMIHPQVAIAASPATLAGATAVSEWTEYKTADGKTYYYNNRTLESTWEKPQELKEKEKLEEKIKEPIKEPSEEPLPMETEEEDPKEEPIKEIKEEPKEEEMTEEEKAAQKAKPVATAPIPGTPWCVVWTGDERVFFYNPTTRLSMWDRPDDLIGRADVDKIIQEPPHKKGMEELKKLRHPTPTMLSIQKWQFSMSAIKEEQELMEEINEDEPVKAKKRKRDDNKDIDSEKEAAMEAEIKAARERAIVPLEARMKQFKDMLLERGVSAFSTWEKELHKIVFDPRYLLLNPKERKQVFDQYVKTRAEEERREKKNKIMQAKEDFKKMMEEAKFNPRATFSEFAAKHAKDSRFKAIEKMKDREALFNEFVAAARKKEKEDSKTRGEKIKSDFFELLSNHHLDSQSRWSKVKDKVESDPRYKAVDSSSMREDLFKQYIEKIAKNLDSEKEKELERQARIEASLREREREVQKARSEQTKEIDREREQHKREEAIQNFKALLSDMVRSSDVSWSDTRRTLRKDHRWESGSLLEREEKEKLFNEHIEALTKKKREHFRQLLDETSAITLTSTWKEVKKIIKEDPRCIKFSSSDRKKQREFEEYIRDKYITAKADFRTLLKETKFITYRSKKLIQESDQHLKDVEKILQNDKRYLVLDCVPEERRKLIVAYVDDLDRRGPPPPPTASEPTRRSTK
Chain of UniProt Q5M775 (Q5M775 whole entry, looked up): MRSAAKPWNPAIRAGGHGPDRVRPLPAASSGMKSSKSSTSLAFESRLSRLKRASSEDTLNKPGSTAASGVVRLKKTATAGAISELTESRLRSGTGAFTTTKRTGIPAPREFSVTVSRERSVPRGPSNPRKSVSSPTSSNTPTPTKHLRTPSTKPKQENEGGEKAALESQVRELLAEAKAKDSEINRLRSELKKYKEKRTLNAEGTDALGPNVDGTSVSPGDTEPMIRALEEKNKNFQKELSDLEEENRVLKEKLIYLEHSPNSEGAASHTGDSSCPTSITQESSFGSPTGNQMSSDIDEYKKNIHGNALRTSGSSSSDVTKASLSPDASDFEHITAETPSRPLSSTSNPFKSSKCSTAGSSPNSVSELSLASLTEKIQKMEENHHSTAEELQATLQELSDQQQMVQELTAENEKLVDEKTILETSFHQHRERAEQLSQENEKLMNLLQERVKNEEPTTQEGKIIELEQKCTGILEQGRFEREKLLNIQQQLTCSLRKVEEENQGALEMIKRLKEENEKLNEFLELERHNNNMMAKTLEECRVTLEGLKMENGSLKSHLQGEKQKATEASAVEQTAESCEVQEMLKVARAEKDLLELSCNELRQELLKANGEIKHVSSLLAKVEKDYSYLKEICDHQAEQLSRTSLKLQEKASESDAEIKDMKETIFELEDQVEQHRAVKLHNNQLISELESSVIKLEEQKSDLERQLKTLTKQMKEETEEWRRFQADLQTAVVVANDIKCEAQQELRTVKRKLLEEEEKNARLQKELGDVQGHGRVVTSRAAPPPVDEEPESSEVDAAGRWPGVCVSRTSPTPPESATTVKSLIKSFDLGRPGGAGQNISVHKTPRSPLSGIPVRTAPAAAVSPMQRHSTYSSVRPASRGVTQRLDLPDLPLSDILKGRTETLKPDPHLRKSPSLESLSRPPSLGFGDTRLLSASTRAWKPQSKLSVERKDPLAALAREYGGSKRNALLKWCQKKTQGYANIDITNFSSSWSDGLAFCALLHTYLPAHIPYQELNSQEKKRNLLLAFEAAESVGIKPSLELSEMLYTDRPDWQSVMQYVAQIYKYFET

Target	log2 fold change [1]	log2 fold change (volasertib)	log2 fold change [2]	log2 fold change (epoxomicin)	log2 fold change [3]	log2 fold change [4]	log2 fold change [5]	log2 fold change (rosiglitazone)	log2 fold change [6]	log2 fold change [7]
TGFBR1 isoform 2 (UniProt P36897)	-0.041	-0.179	-0.022	0.033	-0.049	-0.023	-0.028	0.122	0.021	0.076
TCERG1 (UniProt O14776)	-0.145	-0.445 (active)	0.133	0.116	-0.076	-0.032	0.135	0.071	-0.038	-0.136
SP100 isoform 4 (UniProt P23497)	-0.021	-0.065	0.012	-0.006	0.023	0.056	-0.045	-0.009	-0.059	-0.064
TBC1D24 (UniProt Q9ULP9)	0.025	-0.028	0.05	-0.011	-0.006	-0.175	0.018	0.075	-0.067	-0.236
SPECC1 (UniProt Q5M775)	0.109	0.052	-0.013	-0.101	0.037	0.004	-0.111	0.023	0.07	-0.012
TJP2 isoform 7 (UniProt Q9UDY2)	-0.128	-0.298	-0.018	0.01	-0.041	-0.083	0.015	0.07	-0.021	-0.094
